“And” between values parts separate entries of the source, which are not always exact repeats. Identical values can stand only once. The whole screen tested about 52,000 compounds, of which about 1,700 (3.3%) were called active. Rule as the data show it: active = survival mostly below about 52% (no sharp cut-off); inactive = mostly above about 56%. The entries come from a sample that favours actives as a whole. Some structures have more than one record in an assay (separate samples or runs), and their calls can disagree.

The experiment relates to Wild type. In words: growth inhibition of S. aureus wild type versus tarO mutant, primary screen, teichoic acid synthesis inhibitors, RN4220, OD600 (AID 463173). The settings on record: S. aureus RN4220 wild type/DeltatarO growth, OD600, 18 h, stronger effect = lower value, screened at 18.75 µg/mL (by protocol).
Regarding `O=C(CCSCc1ccccc1Cl)N1CCN(c2cccc(Cl)c2)CC1`, the survival was 75% (inactive).

On to `CCOC(=O)C(C)Sc1nc(-c2ccccc2)ccc1C#N` (configuration not stated), for which the survival is 107% (inactive) and 0% (active).

Take `CC1CCCCN1C(=O)CSc1n[nH]c(-c2ccccc2Cl)n1` (configuration not stated): the survival is 72% (inactive).

Regarding `CCc1ccc(C(=O)CC2(O)C(=O)N(CCc3ccccc3)c3ccc(Cl)cc32)cc1` (configuration not stated), the survival is 5% (active).

Consider `Cc1oc(-c2cccc(Cl)c2)nc1CN1CCCC(C(=O)NCc2ccc(Cl)cc2)C1` (configuration not stated), for which the survival is -1% (active).

For `Cc1cccc(OCc2nc(CC(=O)Nc3ccc(Cl)cc3)cs2)c1`, the survival was 92% (inactive).

Regarding `C=CCn1c2ccccc2c2ccccc21`, the survival is 80% (inactive).

On to `Cc1cc(Cl)ccc1NC(=O)CCn1nc(C)c2c(C)n(-c3ccccc3)nc2c1=O`, for which the survival is 68% (inactive).

Turning to `COCCNC(=O)CSc1nc2cc3c(cc2c(=O)n1CCCCCC(=O)NCc1ccc(OC)cc1)OCO3`, the survival was 63% (inactive).

`CONc1nc(NC(C)(C)C)nc(OCC#N)n1`: the survival was 102% (inactive).

Turning to `Nc1nn(-c2ccccc2)nc1C(=O)OCc1ccccc1Br`, the survival is -2% (active).

As for `CCOc1ccc(NC(=O)c2c(Nc3ccccc3C)sc(C(=O)c3ccccc3)c2N)cc1`, the survival was 83% (inactive).

Turning to `O=C(Nc1ccc(Br)c2cccnc12)c1cccc2ccccc12`, the survival was 35% (inactive).

As for `CCOC(=O)c1sc2ncn(CC(=O)Nc3ccc(OC)c(Cl)c3)c(=O)c2c1C`, the survival was 78% (inactive).

`CCCC(=O)c1cc(F)c(N2CCOCC2)cc1C`: the survival is 121% (inactive).

Consider `Cc1cccc(-c2nc(CSCC(=O)NCCc3ccc(Cl)cc3)c(C)o2)c1`, for which the survival was -3% (active).

Regarding `Cc1ccc(Sc2c(C)nn(C(=O)c3ccc(Br)cc3)c2C)cc1`, the survival is 13% (active).

With `CCC(C)NC(=O)Cn1c(=O)n(-c2ccc(OC)c(OC)c2)c(=O)c2ccccc21` (configuration not stated), the survival is 87% (inactive).

For the compound `O=C1C2=C(Nc3ccccc3SC2c2ccc(C(F)(F)F)cc2)c2ccccc21` (configuration not stated), the survival is 36% (inactive).

In the case of `CCN(CC)c1ccc(CN(C(=O)c2cc(=O)c3ccccc3o2)C2CCS(=O)(=O)C2)cc1` (configuration not stated), the survival is 76% (inactive).

As to `CCn1c(O)c(/C=C/c2nc3ccccc3n2CC)sc1=S`, the survival is 108% (inactive).

As for `CCCc1nc(C(C#N)c2ccc(F)cc2)c2nnn(Cc3ccccc3)c2n1` (configuration not stated), the survival was 109% (inactive).

Consider `CCc1ccc(CNC(=O)CCn2nc(C)c3c(C)n(-c4ccccc4)nc3c2=O)cc1`, for which the survival was 65% (inactive).

Turning to `Cc1ccc(CN2CCC(CNC(=O)c3cnn(-c4ccccc4)c3C3CCN(C(=O)OC(C)(C)C)CC3)CC2)cc1`, the survival is 73% (inactive).

Regarding `CCOC(=O)CNc1cccc(Cl)c1`, the survival is 112% (inactive).

As for `O=S(=O)(Nc1ccc(Br)cc1)c1ccc2nc(-c3ccccc3)[nH]c2c1`, the survival is -3% (active).

As to `CCN(CC)CCNC(=O)c1ccc2c(=O)n3nc(Nc4cccc(Cl)c4C)sc3nc2c1`, the survival was 153% (inactive).

`CCOc1cc(C2c3c(-c4ccc(Br)cc4)n[nH]c3C(=O)N2c2ccc(Cl)cc2)ccc1O` (configuration not stated): the survival was 42% (inactive).

As to `CC(C)c1ccc(C2c3c(-c4ccccc4O)n[nH]c3C(=O)N2Cc2ccncc2)cc1` (configuration not stated), the survival is 106% (inactive).

Take `O=C(NCC(c1cccnc1)N1CCN(Cc2ccccc2)CC1)C(=O)Nc1cccc(F)c1` (configuration not stated): the survival is 114% (inactive).

For `Cc1cn2c(=O)cc(COC(=O)c3ccc(NC(=O)c4ccc(C(C)(C)C)cc4)cc3)nc2s1`, the survival was -3% (active).

On to `COCCCNC(=O)c1c(C)nn(-c2ccc(F)cc2)c1-n1cccc1`, for which the survival was 77% (inactive).

Regarding `Fc1ccccc1C(NCCc1ccc(Cl)cc1)c1nnc(-c2ccccc2)o1` (configuration not stated), the survival was -1% (active).

Consider `COc1ccc(NC(=O)CSc2nnc(N)s2)cc1`, for which the survival was 73% (inactive).

Turning to `CC(C)(C)OC(=O)N1CCC(c2c(C(=O)NCc3ccco3)cnn2-c2ccccc2)CC1`, the survival is 75% (inactive).

`O=C(Nc1c(C(=O)Nc2ccc(F)cc2)oc2ccccc12)c1ccccc1F`: the survival is 30% (inactive).

Turning to `O=C(Nc1nnc(S(=O)(=O)N2CCCc3ccccc32)s1)c1ccccc1`, the survival was 31% (inactive).

As for `O=C(Nc1ccc(F)cc1F)c1cc(CN2CCOCC2)on1`, the survival was 69% (inactive).

For the compound `COc1ccc(/C=C/c2noc(-c3ccccc3O)n2)cc1OC`, the survival is 136% (inactive).

`Cc1cccc(-c2nc(CCNC(=O)Cc3ccc(F)cc3)cs2)c1`: the survival was 14% (active).

For `COc1ccc(-c2nc(Cn3c(SCc4cccc(Cl)c4)nc4ccncc43)c(C)o2)cc1`, the survival is 132% (inactive).

Take `Cc1ccccc1OCC(=O)OC1CCCN(C)C1` (configuration not stated): the survival was 90% (inactive).

In the case of `Cc1ccccc1Nc1c(-c2ccc(N3CCOCC3)cc2)nc2cccc(C)n12`, the survival was 59% (inactive).

For the compound `CCn1c2ccccc2c2cc(CN3CCN(Cc4ccccc4C)CC3)ccc21`, the survival is -1% (active).

With `CCOC(=O)/C(C#N)=C/c1ccc(-c2ccccc2)o1`, the survival was 81% (inactive).

With `CCc1ccc(Nc2nnc(-c3cc4cc(OC)ccc4oc3=O)s2)cc1`, the survival was 138% (inactive).

Take `Cc1cc(C)c(NC(=O)Cn2c(=O)n(CCC(=O)N3CCc4ccccc4C3)c(=O)c3ccccc32)c(C)c1`: the survival is 83% (inactive).

For `COc1ccc(N2CCN(c3nc4ccc(C)cc4n4nnnc34)CC2)cc1`, the survival is -6% (active).

In the case of `COc1cccc(Cn2cc(C(=O)c3ccccc3)c(=O)c3cc4c(cc32)OCO4)c1`, the survival was 84% (inactive).

On to `Cc1ccc(C)c(Nc2nc3nonc3nc2Nc2cccc(C)c2C)c1`, for which the survival was 4% (active).

Take `Cc1ccc(-c2nnc(SCc3ccccc3C#N)o2)cc1`: the survival was 66% (inactive).

Regarding `Cc1cccc(CNC(=O)CCCN2C(=O)CCn3nc(-c4cn(C)c5ccccc45)cc32)c1`, the survival was -6% (active).

`COc1cccc(-c2ccc(-c3noc(-c4ccccc4Br)n3)c(OC)n2)c1`: the survival was 37% (inactive).

Take `CNS(=O)(=O)c1cn(CC(=O)N2CCN(c3ccc(OC)cc3)CC2)cc1S(=O)(=O)NC`: the survival is 69% (inactive).

For `COc1ccccc1C(=O)Nc1c(C(=O)NC(C)(C)C)oc2ccccc12`, the survival was 80% (inactive).

For the compound `CCCNC(=O)c1ccc2c(c1)nc(C)n2-c1cccc(C)c1`, the survival was 82% (inactive).

For `O=C(Nc1ccc(N2CCC(N3CCCCC3)CC2)c(C(=O)O)c1)c1ccccc1`, the survival is 70% (inactive).

On to `COC(=O)c1ccc(NS(=O)(=O)c2c(C)nc3sccn3c2=O)cc1`, for which the survival was 85% (inactive).

Regarding `COc1ccc(-c2nc(C)c(CCNC(=O)c3cccs3)s2)cc1OC`, the survival is 69% (inactive).

With `Cc1ccc(CNC(=O)CN(C)S(=O)(=O)c2ccc3c(c2)c(=O)n(C)c(=O)n3C)cc1`, the survival is 84% (inactive).

`Cn1nc(-c2ccc(N3CCCCC3)c(NC(=O)c3ccc(Cl)cc3)c2)c2ccccc2c1=O`: the survival was 80% (inactive).

For `CN(C)c1ccc(NC(=O)CSC2=Nc3ccccc3C3=NC(CC(=O)NCc4ccc5c(c4)OCO5)C(=O)N23)cc1` (configuration not stated), the survival was 124% (inactive).

For the compound `CCc1ccccc1N(CC)C(=O)c1c(C)oc2ncn(C)c(=O)c12`, the survival is 71% (inactive).

`Cc1ccc(C2=CC(c3ccc(Cl)cc3)n3nc(-c4ccc(C)cc4)nc3N2)cc1` (configuration not stated): the survival was 1% (active).

Regarding `CC(C)(C)CC(=O)NCC(c1ccc2c(c1)OCO2)N1CCOCC1` (configuration not stated), the survival was 73% (inactive).

On to `Cc1cccc(NC(=O)CSc2nc3n[nH]c(C)c3c(=N)n2-c2cccc(Cl)c2)c1`, for which the survival was 14% (active).

As for `COc1ccc2c(c1)cc1c(=O)n(CC(=O)NCCc3ccccc3)nc(C)n12`, the survival is 81% (inactive).

`CCN1CCOC(=O)C1CC(=O)Nc1ccc(C(C)=O)cc1` (configuration not stated): the survival was 65% (inactive).

For `CCOc1ccc(NC(=O)Cn2nc(Cc3ccncc3)c3ccccc3c2=O)cc1`, the survival is 108% (inactive).

Consider `Cc1onc(-c2ccccc2Cl)c1C(=O)Oc1ccc(Br)cc1`, for which the survival is 4% (active).

As to `CCOc1ccc(C(=O)NCCc2sc(-c3ccc(OC)c(OC)c3)nc2C)cc1`, the survival was 129% (inactive).

Take `CCOC(=O)c1cccc(NC(c2nnc(-c3ccccc3)o2)c2ccccc2F)c1` (configuration not stated): the survival was 87% (inactive).

Consider `CCOC(=O)c1cnc2c(ccc3ccccc32)c1Nc1cccc(OC)c1`, for which the survival was 68% (inactive).

Take `Cc1ccccc1Nc1sc(C(=O)c2ccccc2)c(N)c1C(=O)NCc1ccc(Cl)cc1`: the survival was 73% (inactive).

`COc1cccc(NC(=O)C2CCN(S(=O)(=O)c3ccc4[nH]c5c(c4c3)CCCCC5)CC2)c1`: the survival was 84% (inactive).

For `COc1ccc(CCNC(=O)CCc2c(C)c3cc4c(C)coc4c(C)c3oc2=O)cc1OC`, the survival was 105% (inactive).

Consider `CCOC(=O)c1cnc(NCc2ccc(OC)cc2OC)c2ccccc12`, for which the survival is 117% (inactive).

With `O=C(CCC(=O)N1CC2CCCN2c2ccccc21)NCc1ccccc1Cl` (configuration not stated), the survival is 69% (inactive).

Regarding `Cc1cc(C)cc(N2C(=O)N(Cc3cc(=O)n4ccccc4n3)c3ccccc3S2(=O)=O)c1`, the survival is 127% (inactive).

For `CCOc1ccccc1NC(=O)Cn1c(=O)n(-c2ccccc2)c(=O)c2c1c1cc(C)ccc1n2C`, the survival is 84% (inactive).

Regarding `CCc1cccc(C)c1NC(=O)CN1C(=O)C2(SCC(=O)N2c2cccc(F)c2)c2ccccc21` (configuration not stated), the survival is 136% (inactive).

With `CC1CCCc2sc3nc(SCC(=O)c4ccc(Br)cc4)nc(N)c3c21` (configuration not stated), the survival is 66% (inactive).

Consider `COc1ccc(C(C(=O)NC2CCCC2)N(Cc2ccc(C)cc2)C(=O)c2ccn[nH]2)cc1OC` (configuration not stated), for which the survival is 103% (inactive).

In the case of `CCOc1ccc(C(=O)NCCc2sc(-c3ccc(C)cc3)nc2C)cc1`, the survival is -3% (active).

For `Cc1cc(C)n(-c2nc3ccccc3nc2Nc2ccc(Cl)c(C(=O)OC(C)C)c2)n1`, the survival was 84% (inactive).

With `COc1ccc(C(=O)Nc2ccccc2C(=O)OCc2cc(=O)n3nc(C4CC4)sc3n2)cc1`, the survival was 67% (inactive).

With `CCCCCn1c(=O)[nH]c2cc(C(=O)Nc3ccc(OC)c(OC)c3)ccc2c1=O`, the survival was 74% (inactive).
